High-throughput results (PubChem)
This is a sample that favours compounds with a hit; in the whole collection about 3.5% have one here.
TEAD-YAP inh: TEAD-YAP interaction inhibition; HEK-TIYL cells, TEAD-Gal4/YAP UAS-luciferase luminescence; inhibition, % at 9.12 µM; 640,000 compounds, 1.4% hits; AID 1259422; in the data active means inhibition above about 32%;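 further: 0% = median of test compound wells and 100% = reference inhibitor wells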
MITF primary: human MITF inhibition, primary screen | O75030 | inhibition, % at 2.6 µM | AlphaScreen MITF homodimerization, bead proximity signal | 650,000 compounds, 0.91% hits | AID 1259374; in the data active means inhibition above about 50%;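 further: 0% = vehicle wells with protein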
Target sequence (O75030 whole entry, looked up): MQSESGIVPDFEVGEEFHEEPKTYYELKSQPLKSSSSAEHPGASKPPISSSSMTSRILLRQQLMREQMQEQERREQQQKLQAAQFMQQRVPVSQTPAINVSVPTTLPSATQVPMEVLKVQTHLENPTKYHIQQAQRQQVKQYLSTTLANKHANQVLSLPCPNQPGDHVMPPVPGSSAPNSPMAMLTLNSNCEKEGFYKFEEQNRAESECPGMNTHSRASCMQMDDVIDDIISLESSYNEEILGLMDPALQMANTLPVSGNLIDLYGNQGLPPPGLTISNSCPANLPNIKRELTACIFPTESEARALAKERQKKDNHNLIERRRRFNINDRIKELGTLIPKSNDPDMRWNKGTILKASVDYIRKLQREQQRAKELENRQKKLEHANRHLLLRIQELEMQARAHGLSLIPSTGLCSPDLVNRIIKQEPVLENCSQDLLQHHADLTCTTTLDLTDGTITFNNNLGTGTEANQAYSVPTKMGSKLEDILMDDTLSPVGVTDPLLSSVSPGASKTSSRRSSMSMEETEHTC
GPR151 ag: activators of human GPR151; Q8TDV0; PathHunter beta-arrestin GPR151 cells, luminescence; activation, % at 11.2 µM; 650,000 compounds, 1% hits; in the data active means activation above about 4.9%;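 further: 0% = median of compound wells and 100% = cells with positive control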
FBW7 activator: human FBW7 E3 ligase activation, primary screen. AlphaScreen FBW7–phospho-cyclin E peptide binding, activator screen. Q969H0. 650,000 compounds, 0.13% hits. normalized activity (activation), % at 26.1 µM; in the data active means normalized activity above about 1.9%;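 further: purified mutant Fbw7 with reduced substrate affinity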
* marks the source's active call; other numbers are inactive results.

SMILES	TEAD-YAP inh	MITF primary	GPR151 ag	FBW7 activator
CCc1ccc(C(Nc2ccccn2)c2ccc3cccnc3c2O)cc1 (stereo unspecified)	84*	28	1	-1
CN(C)c1ccc(/C=N/Nc2cn[nH]c(=O)n2)cc1	81*	13	-6	-1
CCOc1ccc(NC(=O)c2ccc(F)c(S(=O)(=O)N3CCN(c4ccccc4)CC3)c2)cc1	37*	0	1	0
O=C1C(Cl)=C(Nc2cccc(O)c2)C(=O)N1c1cccc(Cl)c1Cl	53*	10	-1	0
CCn1cc(SCC(=O)N2N=C(c3cccs3)CC2c2ccc(OC)cc2)c2ccccc21 (stereo unspecified)	-15	-3	0	0
O=C(c1n[nH]c(=O)c2ccccc12)N1CC[C@@H](c2ccccc2)[C@H](O)C1	-10	-3	0	0
CC(NC(=O)c1cccnc1)c1nc(-c2cccnc2)n[nH]1 (stereo unspecified)	11	3	1	0
COc1ccc(-n2ncc3c(=O)[nH]cnc32)cc1	-2	12	-1	1
Cn1cccc1/C=C1\Cc2ccccc2C1=O	-28	2	-4	0
CN1C(=O)C(C)(C)c2cc(S(=O)(=O)N(C)CC(=O)Nc3cccc(F)c3)ccc21	-4	0	0	0
CC(C)COC(=O)c1ccccc1OC(=O)c1ccncc1	8	12	0	0
Cc1ccc2nc3c(cc(C(=O)NC4CCCC4)c(=N)n3CCc3ccccc3)c(=O)n2c1	4	1	0	0
CC1CCCN(c2ncnc3c2cnn3-c2ccccc2)C1 (stereo unspecified)	84*	-8	-1	0
COC(=O)c1c(OC(C)C)cc(=O)n2c1CCN(Cc1cccc(C(F)(F)F)c1)CC2	0	7	-1	0
CCC(Sc1ccc2nnc(-c3ccccn3)n2n1)C(=O)OC (stereo unspecified)	-14	15	2	7.2*
CCCc1ccc(-c2ccc(C(=O)OCc3ccco3)cc2)nc1	52*	1	-2	0
C=CCNCCC1CCC(=O)N1Cc1ccc(C)o1 (stereo unspecified)	-1	14	3	1
COc1ccc2c(c1)c(CCN1C(=O)c3ccccc3C1=O)cn2C(=O)c1ccco1	2	1	-1	0
COC(=O)CSc1nc(N)c(C#N)c(-c2ccco2)c1C#N	0	-11	1	0
NC1=NC(=O)/C(=C/C=C/c2ccc([N+](=O)[O-])o2)S1	35*	98*	0	0
COc1cc(NC(=O)c2sc3ncnc(N4CCN(c5ccccc5F)CC4)c3c2C)cc(OC)c1OC	32*	19	1	0
CCOc1ccc(S(=O)(=O)Nc2cc3c(C(=O)OCc4ccccc4)c(C)oc3c3ccccc23)cc1	-1	-2	1	0
Cc1cc(C)nc(SCc2cc(=O)c(OC(=O)c3ccc(-c4ccccc4)cc3)co2)n1	8	10	-1	0
Cc1ccccc1OCC(=O)N/N=C\C=N\NC(=O)COc1ccccc1C	2	-17	1	0
CC(=O)NC(=O)c1cc2ccccc2oc1=Nc1ccc(C)cc1	35*	-10	1	0
SMILES	TEAD-YAP inh	MITF primary	GPR151 ag	FBW7 activator
Nc1nc(SCC(=O)Nc2ccc(Br)cc2Cl)n[nH]1	0	1	-1	0
Cc1ccccc1C(=O)N/N=C/c1ccc(O)c(Br)c1	71*	0	1	-1
O=C(Nc1ccc2nc(NC(=O)C3CCCCC3)sc2c1)C1CCCCC1	40*	5	2	0
Cc1ccccc1-n1c(-c2ccc(Cl)cc2Cl)n[nH]c1=S	-3	16	1	1.9*
Oc1c(C(c2ccncc2)N2CCCC2)ccc2cccnc12 (stereo unspecified)	12	76*	0	0
CN(c1ccc(Br)cc1)S(=O)(=O)c1cc2c(cc1Cl)NC(=O)CO2	1	8	2	0
COc1ccc(NC(=O)CSc2nc3ccccc3o2)cc1OC	33*	1	-2	0
CCOc1ccccc1C(=O)Nc1ccccc1C(=O)OC	53*	-9	2	0
CC(C)CC(c1nnnn1Cc1ccc(F)cc1)N1CCN(C)CC1 (stereo unspecified)	3	8	2	0
COCCNC(=O)C(OC(=O)c1ccco1)c1ccccc1OC (stereo unspecified)	14	9	-1	1.9*
Cc1cc(=O)oc2cc(NC(=O)c3cc(Cl)ccc3[N+](=O)[O-])ccc12	-17	11	1	0
Cc1ccc(Nc2nc(-c3ccccn3)cs2)cc1	55*	-5	-4	-1
COc1ccc(/C=N/n2cnnc2)cc1COc1ccccc1F	12	11	0	0
COCCN(Cc1cc2cc(C)cc(C)c2[nH]c1=O)C(=O)N1CCOCC1	8	7	0	0
Cc1c(Cl)cccc1NC(=O)CCC(=O)NNC(=O)c1cccs1	6	6	1	0
CC1=C(C(=O)Nc2ccccc2F)C(c2ccc3c(c2)OCO3)C2=C(CC(c3ccccc3)CC2=O)N1 (stereo unspecified)	-1	-6	1	0
N#CC(C#N)C(C#N)(C#N)C1CCC/C(=C\c2ccco2)C1=O (stereo unspecified)	-2	81*	2	-1
Nc1ccc2oc(-c3ccc4nc[nH]c4c3)nc2c1	61*	6	-6	0
N#Cc1ccsc1NC(=O)/C=C/c1ccccc1Cl	64*	3	-3	0
CN(C)CCCN(C(=O)/C=C\c1ccc([N+](=O)[O-])cc1)c1nc2c(F)cccc2s1	76*	-20	-1	0
CCOc1ccc(NC(=O)c2ccc(F)c(S(=O)(=O)N(Cc3ccco3)CC3CCCO3)c2)cc1 (stereo unspecified)	46*	27	1	0
Cc1ccnc(Nc2nc(-c3ccccn3)cs2)c1	73*	103*	-3	-2
Cc1ccc(-c2nc3cc(NC(=O)c4cccnc4)ccc3o2)cc1Cl	-5	8	2	0
COc1ccccc1C(=O)Nc1c(C)[nH]c(=O)[nH]c1=O	-5	-12	3	0
O=C1/C(=C/c2ccco2)SC(=S)N1c1cccnc1	-11	68*	-2	0
SMILES	TEAD-YAP inh	MITF primary	GPR151 ag	FBW7 activator
Cc1ccc(Nc2nc(-c3c(C)nc4ccccn34)cs2)c(C)c1	53*	-2	-1	0
O=C1N=C(N2CCOCC2)S/C1=C/C=C/c1ccccc1	45*	26	-1	0
CCn1c(SCC(=O)Nc2cccc([N+](=O)[O-])c2)nnc1-c1ccccc1O	32*	-3	0	0
Cc1cc(=O)[nH]c(N/N=C/c2ccc(O)c(O)c2O)n1	-9	100*	2	-1
O=c1cnnc(N/N=C/c2ccccc2O)[nH]1	-3	108*	0	-1
C=CCSc1nnc2c(n1)OC(c1cc(Br)cc(OCC)c1OC(C)=O)N(C(C)=O)c1ccccc1-2 (stereo unspecified)	3	-12	1	0
CCc1ccc2c(c1)/C(=c1/sc3n(c1=O)CN(c1cccc(C(=O)O)c1)CN=3)C(=O)N2	-1	3	-1	3.9*
COc1ccccc1N1CCN(C(=O)c2sc3ncnc(N4CCN(c5ccccn5)CC4)c3c2C)CC1	35*	-5	-1	0
CCN(CC)c1ccc(/C=C2/C(=N)N3N=C(c4ccc(C)cc4)SC3=NC2=O)cc1	1	15	0	0
COc1cc2c(cc1NC(=O)COc1ncnc3cc([N+](=O)[O-])ccc13)oc1ccccc12	1	-2	1	0
